This is an account of results in PubChem BioAssay AID1851 (National Center for Advancing Translational Sciences (NCATS), 2009).

Hit rate of the full screen: of about 16,000 compounds, about 5,700 (36%) were called active. Not shown: some 24% with an inconclusive outcome. Some of the results follow. A number with no mark means an inactive call. The call rests on the fitted dose curve; in most records, active means well fitted curve in the direction sought with a large enough effect; inconclusive means small, poorly fitted or top-dose-only effect, or effect the other way; inactive means no such curve, though single readings can be large or run the other way.
On the % scale 0 is the no-effect control and ±100 the full control effect.

The test deals with Cytochrome P450 1A2 (Homo sapiens) (UniProt P05177). In words: Cytochrome panel assay with activity outcomes. Conditions: recombinant CYP, pro-luciferin dealkylation, luminescence, p450-cyp1a2; series mostly up to 57.1 µM; activity, negative = inhibition: at the top concentration.
Sequence of Cytochrome P450 1A2 (Homo sapiens) (P05177 whole entry, looked up): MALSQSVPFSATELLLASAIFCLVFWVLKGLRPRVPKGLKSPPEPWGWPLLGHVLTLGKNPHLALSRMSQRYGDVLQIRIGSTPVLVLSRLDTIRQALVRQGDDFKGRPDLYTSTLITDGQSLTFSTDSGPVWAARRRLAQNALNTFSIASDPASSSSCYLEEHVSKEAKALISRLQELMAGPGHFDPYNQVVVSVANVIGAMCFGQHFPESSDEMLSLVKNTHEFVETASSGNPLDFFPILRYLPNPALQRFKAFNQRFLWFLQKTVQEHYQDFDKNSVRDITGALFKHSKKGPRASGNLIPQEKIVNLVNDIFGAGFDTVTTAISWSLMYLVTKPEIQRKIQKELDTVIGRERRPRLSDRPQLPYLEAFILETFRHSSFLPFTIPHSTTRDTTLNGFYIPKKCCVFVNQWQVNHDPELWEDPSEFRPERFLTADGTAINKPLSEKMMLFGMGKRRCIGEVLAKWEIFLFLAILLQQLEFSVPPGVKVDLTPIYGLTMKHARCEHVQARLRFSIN
What is called AC50 is the concentration at which the activity in the assay is half-maximal. For the compound `CC(C)CN1CC[C@@]2(CCCN(S(=O)(=O)c3ccccc3)C2)C1`, the AC50 was 25100 nM (active).
Still for that read-out and setting: the figure for `O=C(N/N=C/c1ccccn1)c1ccc(Br)o1` is 6310 nM (active).
Regarding `OCCN1CCN(c2nc(N3CCCCC3)nc(N3CCCCC3)n2)CC1`, the “activity, negative = inhibition” value is -14.8%.
Still for that read-out and setting: the result for `O=C(/C=C/c1ccc(Cl)cc1)Nc1ccc(N2CCCCC2)cc1` reads -7.34%.
For the compound `COc1ccc(OCc2nnc(SCC(=O)O)n2N)cc1`, the “activity, negative = inhibition” value was -20.8%.
`NCc1ccc(C(=O)O)cc1`: the activity, negative = inhibition is -4.79% [at 2.29 µM].
As for `FC(F)(F)c1cnc(N2CCC(=NOCc3ccc(Cl)cc3)CC2)c(Cl)c1`, the “activity, negative = inhibition” value was -7.97%.
Same read-out and setting: the result for `C=CCn1c(C)c(C(C)=O)c(N2CCN(c3ccccc3)CC2)nc1=S` reads -17.6%.
The same measure, in the same setting: the result for `Cc1ccc(NC(=O)CN2C(=O)N/C(=C/c3ccc(C)o3)C2=O)cc1` reads 2.74%.
For the compound `O=C(CSc1ncccn1)Nc1ccc(S(=O)(=O)N2CCCCC2)cc1`, the “activity, negative = inhibition” value was -4.34%.
In the case of `NC(N)=NC[C@@H]1CCCCCCN1`, the activity, negative = inhibition was -17.8% [at 11.4 µM].
In the case of `O=C(Nc1nc(-c2ccccc2)cs1)c1cccc([N+](=O)[O-])c1`, the concentration at half-maximal activity (AC50) is 1410 nM (active).
With `CC1CCN(c2ccc(S(=O)(=O)Nc3cc(C(=O)O)cc(C(=O)O)c3)cc2[N+](=O)[O-])CC1`, the “activity, negative = inhibition” value is -20.9%.
Take `COc1cccc(CC(C(=O)Nc2cc(C)ccc2C)c2nn[nH]n2)c1OC` (configuration not stated): the AC50 was 3160 nM (active).
Consider `Cc1noc(C)c1C(=O)N1CCC2(CCCN(c3ccncc3)C2)CC1`, for which the “activity, negative = inhibition” value was 7.42%.
The same measure, in the same setting: the result for `COc1ccc(Cc2ccccc2C(=O)O)c2ccccc12` reads 2.81% [at 2.29 µM].
On to `O=C(O)c1nn(-c2ccc(Cl)cc2)c2c1C(=O)c1ccccc1C2=O`, for which the concentration at half-maximal activity (AC50) was 251 nM (active).
On to `C=CCN(CC=C)CC(O)Cn1c2ccccc2c2ccccc21` (configuration not stated), for which the AC50 is 2000 nM (active).
For `CCOC(=O)C1=C(c2ccccc2)N=c2s/c(=C\c3ccc(O)cc3)c(=O)n2C1c1cccs1` (configuration not stated), the “activity, negative = inhibition” value was -9.66%.
For the compound `Clc1ccc(CSc2nccn2Cc2ccccc2)cc1`, the AC50 is 25100 nM (active).
Still for that read-out and setting: the result for `CC1CCN(C(NC(=O)c2ccco2)C(=O)c2ccccc2)CC1` (configuration not stated) reads 14100 nM (active).
`CCc1nnc(NC(=O)CSc2nc(C3CCCCC3)nc3ccccc23)s1`: the “activity, negative = inhibition” value was -11.1%.
Same read-out and setting: the figure for `Cc1noc(C)c1C(=O)N1CCC[C@@]2(CCN(c3ncccn3)C2)C1` is -11.1%.
For the compound `CCOC(=O)c1nc(N)sc1C(=O)OCC`, the AC50 is 7080 nM (active).
On to `O=C1c2ccccc2NC(c2ccc(Cl)cc2Cl)N1O` (configuration not stated), for which the AC50 is 6310 nM (active).
As for `CC(C)(Oc1ccc(-c2cccc3ccccc23)cc1)C(=O)O`, the activity, negative = inhibition was 8.77% [at 11.4 µM].
Still for that read-out and setting: the figure for `COC(=O)N1CCC2(CC1)CN(C(=O)Nc1cccc(C#N)c1)C2` is 14.1%; for `CCOC(=O)c1cc(CC)sc1NC(=O)C(c1ccccc1)c1ccccc1` it is -18.9%.
With `Cc1cc(N=Cc2c(CO)cnc(C)c2O)c(N=Cc2c(CO)cnc(C)c2O)cc1C.[Zn]`, the activity, negative = inhibition was -10.4% [at 2.29 µM].
Same read-out and setting: the result for `CC1=C(C(=O)O)N2C(=O)[C@@H](NC(=O)[C@@H](N)C3=CCC=CC3)[C@@H]2SC1` reads -0.757%; that for `CCCNC(=O)OC[C@@H]1O[C@H](CCO/N=C(\C)CCN2CCc3nc(CC)c(CC)cc3C2)C=C[C@@H]1Oc1ccc(OC)cc1`, -0.5% [at 11.4 µM].
As to `CN(C)/C=C/C(=O)c1ccc(F)cc1`, the AC50 is 11200 nM (active).
Consider `CCOc1ccc(-c2nnc(-c3ccncc3)o2)cc1`, for which the concentration at half-maximal activity (AC50) was 2510 nM (active).
On to `COc1ccc([C@H](O)c2ccccn2)cc1`, for which the “activity, negative = inhibition” value is -16% [at 11.4 µM].
The same measure, in the same setting: the result for `Cc1[nH]n(-c2ccc(S(=O)(=O)O)cc2)c(=O)c1N=Nc1ccccc1` reads -10.5% [at 11.4 µM].
In the case of `CN(Cc1ccco1)c1ncncc1-c1ccc2c(c1)OCO2`, the AC50 is 200 nM (active).
The same measure, in the same setting: the figure for `CC1CCCC(C)N1C(=O)c1cc(-c2ccc(Cl)c(Cl)c2)on1` (configuration not stated) is 5010 nM (active); for `Clc1ccc(-c2nc3ncccn3c2Nc2ccc3c(c2)OCCO3)cc1` it is 6310 nM (active).
As to `CCNc1ncc2nc(CCc3ccccc3)c(=O)n(C)c2n1`, the AC50 is 2510 nM (active).
As to `CN(C)Cc1ccccc1-c1cc(Nc2ccccc2)ncn1`, the half-maximal activity concentration (AC50) is 15800 nM (active).
Same read-out and setting: the result for `C=CCN(CC=C)C(=S)NC(=O)c1ccc(OC)c(Br)c1` reads 562 nM (active); that for `CCn1c2ccccc2c2nnc(NCCCO)nc21`, 1580 nM (active).
Still for that read-out and setting: the result for `CCN(CC)S(=O)(=O)c1cccc2c(N(C)C)cccc12` reads 7080 nM (active).
For the compound `CCCC[C@@H]1C[C@H]1C(NC(=O)c1ccco1)c1ccc(Cl)cc1` (some centres not stated), the half-maximal activity concentration (AC50) was 794 nM (active).
Take `CC(=O)c1cc(NC(=O)c2cccc(C(F)(F)F)c2)c(=O)oc1/C=C/N(C)C`: the “activity, negative = inhibition” value is 3.96%.
The same measure, in the same setting: the figure for `CCCCOC(=O)C1=C(C)Nc2ncnn2C1c1cc(OC)ccc1OC` (configuration not stated) is -24.5%; for `COc1cccc([C@H](O)Cn2cc(-c3ccc(CON=C(C)C)cc3)nn2)c1` it is -9.27% [at 11.4 µM].
